Records with an inconclusive call do not appear. Calls of active or inactive are those of the source. The call rests on the fitted dose curve.
Key:
[1] = target: Acetylcholinesterase (Homo sapiens) (UniProt P22303); assay: Acetylcholinesterase (AChE) small molecule antagonists: colormetric cell-based qHTS assay (AID 1347395); further: nearly all actives have a fitted effect of over 30% in size
Outline: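 SH-SY5Y cells attached overnight, exposed to compound 30 min at 37 C, then given DTNB/acetylthiocholine; after 90 min at 37 C, colorimetric thiocholine read gives cellular AChE activity.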

[2] = target: Acetylcholinesterase (Homo sapiens) (UniProt P22303); assay: Acetylcholinesterase (AChE) small molecule antagonists: enzyme-based qHTS assay (AID 1347397); settings: Potency: AChE enzyme activity inhibition; outcome: AChE enzyme activity inhibition; further: nearly all actives have a fitted effect of over 55% in size
Outline: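 Colorimetric DTNB readout of acetylthiocholine hydrolysis, 10 min at room temperature, after 30 min room-temperature exposure of 50 mU/mL recombinant human enzyme to compound; DMSO vehicle control.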

[3] = target: Acetylcholinesterase (Homo sapiens) (UniProt P22303); assay: Acetylcholinesterase (AChE) small molecule antagonists: fluorescence cell-based qHTS assay (AID 1347398); settings: Potency: AChE activity; outcome: AChE activity; further: nearly all actives have a fitted effect of over 50% in size
Outline: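 Cellular AChE activity read as thiocholine from acetylthiocholine hydrolysis, detected by Thiolite Green fluorescence at 490/520 nm after 40 min at room temperature. Compounds were pre-incubated 30 min at 37 C on adherent SH-SY5Y cells.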

[4] = target: Acetylcholinesterase (Homo sapiens) (UniProt P22303); assay: Acetylcholinesterase (AChE) small molecule antagonists: enzyme-based qHTS assay with human liver microsomes (AID 1347399); settings: Potency: qHTS inhibition; outcome: qHTS inhibition; further: nearly all actives have a fitted effect of over 60% in size
Outline: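 Recombinant human AChE (50 mU/mL in the enzyme mix) and human liver microsomes (0.25 mg/mL final) were preincubated with compound and NADPH (0.25 mg/mL final) for 30 min at 37 C. Acetylthiocholine/DTNB was then added; thiocholine was read colorimetrically after 10 min at room temperature.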
On the % scale 0 is the no-effect control and ±100 the full control effect.

Sequence of Acetylcholinesterase (Homo sapiens) (P22303 whole entry, looked up): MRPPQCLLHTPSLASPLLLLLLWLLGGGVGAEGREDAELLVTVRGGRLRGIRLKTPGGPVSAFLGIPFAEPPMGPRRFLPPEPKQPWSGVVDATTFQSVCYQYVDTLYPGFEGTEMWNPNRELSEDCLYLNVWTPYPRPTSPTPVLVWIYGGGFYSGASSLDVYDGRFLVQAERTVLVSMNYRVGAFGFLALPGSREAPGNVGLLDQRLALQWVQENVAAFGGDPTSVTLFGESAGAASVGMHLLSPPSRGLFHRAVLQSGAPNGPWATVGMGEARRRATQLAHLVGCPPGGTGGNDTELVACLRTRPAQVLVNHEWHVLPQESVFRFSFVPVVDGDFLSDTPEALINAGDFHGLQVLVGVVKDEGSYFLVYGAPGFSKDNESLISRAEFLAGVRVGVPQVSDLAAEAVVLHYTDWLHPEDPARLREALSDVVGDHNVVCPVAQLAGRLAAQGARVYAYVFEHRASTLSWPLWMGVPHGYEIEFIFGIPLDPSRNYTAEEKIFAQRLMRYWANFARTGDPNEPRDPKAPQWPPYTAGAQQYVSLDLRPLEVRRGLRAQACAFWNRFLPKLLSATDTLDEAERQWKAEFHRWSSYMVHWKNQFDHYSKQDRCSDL

C1CCN(CN2CCCCC2)CC1
inactive: Potency [1] | Potency [2] | Potency [3] | Potency [4]

CCOC(=O)C1=C(C)NC(C)=C(C(=O)OCC)C1c1ccccc1/C=C/C(=O)OC(C)(C)C
inactive: Potency [1] | Potency [2] | Potency [3] | Potency [4]

COC(=O)c1ccccc1
inactive: Potency [1] | Potency [2] | Potency [3] | Potency [4]

BrC1CCC(Br)C(Br)CCC(Br)C(Br)CCC1Br (stereo not given)
inactive: Potency [1] | Potency [2] | Potency [3] | Potency [4]

CCCOC(=O)c1cc(O)c(O)c(O)c1
inactive: Potency [1] | Potency [2] | Potency [3] | Potency [4]

OC[C@@H](O)[C@@H](O)[C@H](O)[C@@H](O)CO
inactive: Potency [1] | Potency [2] | Potency [3] | Potency [4]

Nc1ccn([C@H]2CC[C@@H](CO)O2)c(=O)n1
inactive: Potency [1] | Potency [2] | Potency [3] | Potency [4]

O=C(c1ccccc1)c1cc(Cl)ccc1O
inactive: Potency [1] | Potency [2] | Potency [3] | Potency [4]

CC1(C)SC(C)(C)SC(C)(C)S1
inactive: Potency [1] | Potency [2] | Potency [3] | Potency [4]

Cc1c(C)c2c(c(C)c1O)CC[C@@](C)(CCC[C@H](C)CCC[C@H](C)CCCC(C)C)O2
inactive: Potency [1] | Potency [2] | Potency [3] | Potency [4]

O=c1cccc[nH]1
inactive: Potency [1] | Potency [2] | Potency [3] | Potency [4]

O=c1[nH]c(=O)n([C@H]2C[C@H](O)[C@@H](CO)O2)cc1F
inactive: Potency [1] | Potency [2] | Potency [3] | Potency [4]

CC(C=O)Cc1ccc(C(C)(C)C)cc1 (stereo not given)
inactive: Potency [1] | Potency [2] | Potency [3] | Potency [4]

CC(O)C#CC(C)O (stereo not given)
inactive: Potency [1] | Potency [2] | Potency [3] | Potency [4]

c1ccsc1
inactive: Potency [1] | Potency [2] | Potency [3] | Potency [4]

Nc1ccc2cc3ccccc3cc2c1
inactive: Potency [1] | Potency [2] | Potency [3] | Potency [4]

CC1(C)O[C@@H]2C[C@H]3[C@@H]4CCC5=CC(=O)C=C[C@]5(C)[C@H]4[C@@H](O)C[C@]3(C)[C@]2(C(=O)CO)O1
inactive: Potency [1] | Potency [2] | Potency [3] | Potency [4]

Nc1cc([N+](=O)[O-])ccc1O
inactive: Potency [1] | Potency [2] | Potency [3] | Potency [4]

Cc1c(N(C)CS(=O)(=O)O)c(=O)n(-c2ccccc2)n1C
inactive: Potency [1] | Potency [2] | Potency [3] | Potency [4]

CCCC(=O)O[C@]1(C(=O)CO)CC[C@H]2[C@@H]3CCC4=CC(=O)CC[C@]4(C)[C@H]3[C@@H](O)C[C@@]21C
inactive: Potency [1] | Potency [2] | Potency [3] | Potency [4]

CCC(C)C(C)=O (stereo not given)
inactive: Potency [1] | Potency [2] | Potency [3] | Potency [4]

COC(=O)[C@@H]1CC2=CC(=O)CC[C@]2(C)[C@@]23O[C@@H]2C[C@@]2(C)[C@@H](CC[C@@]24CCC(=O)O4)[C@H]13
inactive: Potency [1] | Potency [2] | Potency [3] | Potency [4]

Fc1ccc(C(c2ccc(F)cc2)N2CCNCC2)cc1
inactive: Potency [1] | Potency [2] | Potency [3] | Potency [4]

C=CCOC(=O)CCCCCCCC
inactive: Potency [1] | Potency [2] | Potency [3] | Potency [4]

C#CC(C)(CC)OC(=O)c1ccccc1C(=O)O (stereo not given)
inactive: Potency [1] | Potency [2] | Potency [3] | Potency [4]

CO[C@@]1(NC(=O)CSCC#N)C(=O)N2C(C(=O)O)=C(CSc3nnnn3C)CS[C@@H]21
inactive: Potency [1] | Potency [2] | Potency [3] | Potency [4]

CCOC(=O)CC(CC(=O)OCC)(OC(C)=O)C(=O)OCC
inactive: Potency [1] | Potency [2] | Potency [3] | Potency [4]

CC(C)(C)c1ccc(CCC=O)cc1
inactive: Potency [1] | Potency [2] | Potency [3] | Potency [4]

N[C@@H](CSSC[C@H](N)C(=O)O)C(=O)O
inactive: activity, negative = inhibition [1] 3.18% [at 0.435 µM] | activity change, negative = inhibition [2] 0.405% [at 0.435 µM] | activity change, negative = inhibition [3] 2.04% [at 0.439 µM] | activity change, negative = inhibition [4] -2.13% [at 0.435 µM]

CCCC(=O)OCCC(C)CCC=C(C)C (stereo not given)
inactive: Potency [1] | Potency [2] | Potency [3] | Potency [4]

CCC(CO)(CO)CO
inactive: Potency [1] | Potency [2] | Potency [3] | Potency [4]

C[C@H]1[C@H](NC(=O)/C(=N/OC(C)(C)C(=O)O)c2csc(N)n2)C(=O)N1S(=O)(=O)O (stereo in doubt)
inactive: Potency [1] | Potency [2] | Potency [3] | Potency [4]

OCCN(CCO)CCN(CCO)CCO
inactive: Potency [1] | Potency [2] | Potency [3] | Potency [4]

CCCS(=O)c1ccc2nc(NC(=O)OC)[nH]c2c1 (stereo not given)
inactive: Potency [1] | Potency [2] | Potency [3] | Potency [4]

N#CCC(=O)O
inactive: Potency [1] | Potency [2] | Potency [3] | Potency [4]

CC1=CC(=O)/C(=C(/C)O)C(=O)O1
inactive: Potency [1] | Potency [2] | Potency [3] | Potency [4]

BrC(Br)C(Br)Br
inactive: Potency [1] | Potency [2] | Potency [3] | Potency [4]

CCCCCCCCC
inactive: Potency [1] | Potency [2] | Potency [3] | Potency [4]

NC[C@H]1O[C@H](O[C@H]2[C@H](O[C@@H]3O[C@H](CO)[C@@H](O)[C@H]3O)C(O)[C@H](N)C[C@@H]2N)[C@H](N)[C@@H](O)[C@@H]1O (stereo not given in full)
inactive: activity, negative = inhibition [1] -1.41% [at 10.5 µM] | activity change, negative = inhibition [2] 0.757% [at 10.5 µM] | activity change, negative = inhibition [3] 8.04% [at 10.5 µM] | activity change, negative = inhibition [4] -2.19% [at 10.5 µM]

CCCCN1C[C@H](O)[C@@H](O)[C@H](O)[C@H]1CO
inactive: Potency [1] | Potency [2] | Potency [3] | Potency [4]

CCN(Cc1cccc(S(=O)(=O)O)c1)c1ccc(C(=C2C=CC(=[N+](CC)Cc3cccc(S(=O)(=O)O)c3)C=C2)c2ccccc2S(=O)(=O)[O-])cc1
inactive: Potency [1] | Potency [2] | Potency [3] | Potency [4]

Cc1c(C(=O)c2c[nH]n(C)c2=O)ccc(S(C)(=O)=O)c1C1=NOCC1
inactive: Potency [1] | Potency [2] | Potency [3] | Potency [4]

C[C@@H](NCCCc1cccc(C(F)(F)F)c1)c1cccc2ccccc12
inactive: Potency [1] | Potency [2] | Potency [3] | Potency [4]

O=C(O)CNC(=O)c1ccccc1
inactive: Potency [1] | Potency [2] | Potency [3] | Potency [4]

Nc1nc(N)c2nc(-c3ccccc3)c(N)nc2n1
inactive: Potency [1] | Potency [2] | Potency [3] | Potency [4]

COc1cc(C(=O)NCCCCCC(=O)O)cc(OC)c1OC
inactive: Potency [1] | Potency [2] | Potency [3] | Potency [4]

CC1(C)O[C@@H]2C[C@H]3[C@@H]4C[C@H](F)C5=CC(=O)C=C[C@]5(C)[C@H]4[C@@H](O)C[C@]3(C)[C@]2(C(=O)CO)O1
inactive: Potency [1] | Potency [2] | Potency [3] | Potency [4]

C[C@@H]1[C@H](O)[C@@H](C)/C=C/C=C\C=C\C=C\C=C\C=C\C=C\[C@H](O[C@@H]2O[C@H](C)[C@@H](O)[C@H](N)[C@@H]2O)C[C@@H]2O[C@](O)(C[C@@H](O)C[C@@H](O)[C@H](O)CC[C@@H](O)C[C@@H](O)CC(=O)O[C@H]1C)C[C@H](O)[C@H]2C(=O)O (stereo in doubt)
inactive: Potency [1] | Potency [2] | Potency [3] | Potency [4]

Cc1[nH]c(C)c(Cl)c(=O)c1Cl
inactive: activity, negative = inhibition [1] 1.65% [at 23.6 µM] | activity change, negative = inhibition [2] -0.693% [at 23.6 µM] | activity change, negative = inhibition [3] -0.55% [at 23.8 µM] | activity change, negative = inhibition [4] -0.336% [at 23.6 µM]

C=C(C)C(=O)OCCN(CC)CC
inactive: Potency [1] | Potency [2] | Potency [3] | Potency [4]

c1ccc2sc(SSN3CCOCC3)nc2c1
inactive: Potency [1] | Potency [2] | Potency [3] | Potency [4]

O=Cc1ccccc1S(=O)(=O)O
inactive: Potency [1] | Potency [2] | Potency [3] | Potency [4]

CCCCCCCCCCCCCCCC(=O)OC
inactive: activity, negative = inhibition [1] 2.77% [at 23.6 µM] | activity change, negative = inhibition [2] -0.557% [at 23.6 µM] | activity change, negative = inhibition [3] 2.99% [at 23.8 µM] | activity change, negative = inhibition [4] 0.243% [at 23.6 µM]

COc1ccc(Cc2cnc(N)nc2N)cc1OC
inactive: Potency [1] | Potency [2] | Potency [3] | Potency [4]

COC(=O)c1ccc(O)cc1
inactive: Potency [1] | Potency [2] | Potency [3] | Potency [4]

C[Si](C)(C)O[Si](O)(O)O
inactive: Potency [1] | Potency [2] | Potency [3] | Potency [4]

C1CCC2OC2C1 (stereo not given)
inactive: Potency [1] | Potency [2] | Potency [3] | Potency [4]

O=C(O)CC(C(=O)O)S(=O)(=O)O (stereo not given)
inactive: Potency [1] | Potency [2] | Potency [3] | Potency [4]

CCCCCCC(C)(C)C(=O)O
inactive: Potency [1] | Potency [2] | Potency [3] | Potency [4]

OCCCc1ccccc1
inactive: Potency [1] | Potency [2] | Potency [3] | Potency [4]
